We go through twelve compounds from PubChem BioAssay (NCI).

The panel holds about 83,000 compounds, 20% with a hit somewhere; the sample as a whole holds those more often.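 Cell lines were cultured in 96-well plates, exposed to a single compound concentration, and assessed for percent growth 48 hours later.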 Unmarked numbers belong to inactive results. The source made the active and inactive calls. Rule for the calls: active = growth percent below 10; inactive = the rest.

Some test systems named below: DU-145 prostate; K-562 leukemia; MALME-3M melanoma; MDA-MB-231 breast; RXF 393 renal; SF-268 CNS; SF-295 CNS; SF-539 CNS; UACC-257 melanoma; M14 melanoma.
What all share (experiment): NCI-60 one-dose screen, 48 h (100 = growth as untreated, 0 = no growth, -100 = all killed)
Holding throughout (details): 10 µM unless noted

Take `O=C(CCl)c1ccc([N+](=O)[O-])o1`: the growth with DU-145 prostate is -30.8% (active); with K-562 leukemia it was -36.7% (active); in the assay with MALME-3M melanoma, -54.6% (active); in the assay on MDA-MB-231 breast it was 64.6%; in the assay with RXF 393 renal, -48.2% (active); with SF-268 CNS it was 1.57% (active). Further, the growth is 92.2% in the assay on SF-295 CNS, 2.78% (active) in the assay on SF-539 CNS, -49.3% (active) with UACC-257 melanoma and -11.5% (active) in the assay with M14 melanoma.
In the case of `CCCC[C@H](NC(=O)[C@H]1CCCN1C)C(=O)N(C)[C@H](C[C@@H](OC(C)=O)c1nc(C(=O)N[C@@H](Cc2ccccc2)C[C@H](C)C(=O)OCC)cs1)C(C)C`, the growth in the assay with DU-145 prostate is 12.8%; with K-562 leukemia, 9.85% (active); in the assay on MALME-3M melanoma, 49.5%; with MDA-MB-231 breast it was 3.51% (active); in the assay with RXF 393 renal, 25.3%; with SF-268 CNS, 25.8%. Further, the growth is 13.3% with SF-295 CNS, 0.375% (active) with SF-539 CNS, 46.1% with UACC-257 melanoma and -12% (active) with M14 melanoma.
`CC[C@H](C)[C@H](NC(=O)[C@H]1CCCCN1C)C(=O)N(C)[C@H](CC(=O)c1nc(C(=O)N[C@@H](Cc2ccccc2)C[C@H](C)C(=O)O)cs1)C(C)C`: the growth is 106% in the assay on DU-145 prostate; 32.2% in the assay with K-562 leukemia; 67.1% in the assay with MALME-3M melanoma; 88% in the assay on MDA-MB-231 breast; 87.1% in the assay on RXF 393 renal; 84.2% with SF-268 CNS. The growth with SF-295 CNS was 87.4%; in the assay with SF-539 CNS, 75.8%; in the assay on UACC-257 melanoma, 74%; in the assay on M14 melanoma, 57.9%.
As for `CN(C)C(=O)Oc1ccc(Br)cc1`, the growth was 107% with DU-145 prostate; 96.5% with K-562 leukemia; 98% in the assay on MALME-3M melanoma; 105% in the assay with MDA-MB-231 breast; 107% in the assay on RXF 393 renal; 110% in the assay with SF-268 CNS. Further, the growth in the assay on SF-295 CNS was 91.3%; in the assay with SF-539 CNS, 108%; with UACC-257 melanoma, 95%; with M14 melanoma, 104%.
Consider `CN1C(=O)C(=Cc2cn(Cc3ccccc3)c3ccccc23)C(=O)N(C)C1=O`, for which the growth is 103% in the assay with DU-145 prostate; 51.1% with K-562 leukemia; 91.3% with MALME-3M melanoma; 75.5% with MDA-MB-231 breast; 56.9% with RXF 393 renal; 95.4% in the assay on SF-268 CNS. Further, the growth is 34.7% in the assay with SF-295 CNS, 86.2% in the assay on SF-539 CNS, 27.9% with UACC-257 melanoma and 92.6% with M14 melanoma.
As to `COc1ccc2nc(NC(=O)COc3cc(/C=C\c4cc(OC)c(OC)c(OC)c4)ccc3OC)sc2c1`, the growth in the assay on DU-145 prostate is 0.406% (active); in the assay with K-562 leukemia, 15.6%; in the assay on MALME-3M melanoma, 14.1%; in the assay on MDA-MB-231 breast it was 22.7%; in the assay with RXF 393 renal it was -19.9% (active); in the assay on SF-268 CNS, 42.3%. Moreover, the growth in the assay on SF-295 CNS was -2.09% (active); in the assay on SF-539 CNS it was -7.12% (active); in the assay with UACC-257 melanoma it was 59.5%; in the assay on M14 melanoma, 22.9%.
Regarding `COc1ccc(S(=O)(=O)N(Cc2ccc3c(c2)C=CC(C)(C)O3)c2ccccc2)cc1OC`, the growth with DU-145 prostate is 96.6%; with K-562 leukemia, 63.2%; in the assay with MALME-3M melanoma it was 83.4%; with MDA-MB-231 breast, 96.6%; with RXF 393 renal, 77.2%; in the assay with SF-268 CNS, 87.4%. Besides, the growth was 70.6% with SF-295 CNS, 97.3% in the assay on SF-539 CNS, 61.9% in the assay with UACC-257 melanoma and 87.6% in the assay with M14 melanoma.
With `CN(C)CC(C(=O)Cc1ccccc1)c1ccccc1` (stereo not given), the growth was -10.7% (active) with DU-145 prostate; 47.2% in the assay on K-562 leukemia; 37.5% with MALME-3M melanoma; 106% in the assay on MDA-MB-231 breast; 6.5% (active) in the assay on RXF 393 renal; 30.6% in the assay with SF-268 CNS. The growth in the assay with SF-295 CNS is 113%; in the assay on SF-539 CNS it was 5.03% (active); with UACC-257 melanoma, 5.79% (active); in the assay on M14 melanoma, 36%.
Consider `O=[N+]([O-])CC(O)C(Cl)(Cl)Cl` (stereo not given), for which the growth with DU-145 prostate is 117%; with K-562 leukemia, 113%; in the assay on MALME-3M melanoma it was 97.5%; in the assay on MDA-MB-231 breast, 122%; in the assay with RXF 393 renal it was 116%; in the assay with SF-268 CNS, 101%. In addition, the growth with SF-295 CNS was 102%; in the assay on SF-539 CNS, 92.6%; in the assay with UACC-257 melanoma, 111%; with M14 melanoma it was 104%.
As for `CCOC(=O)[C@@H](C)C[C@H](Cc1ccccc1)NC(=O)c1csc([C@@H](C[C@H](C(C)C)N(C)C(=O)[C@@H](NC(=O)[C@H]2C[C@H](O)CCN2C)C(C)C)OC(C)=O)n1`, the growth with DU-145 prostate was 0.421% (active); in the assay with K-562 leukemia, 6.81% (active); in the assay with MALME-3M melanoma, 35.1%; with MDA-MB-231 breast, 14.5%; with RXF 393 renal, 42.1%; with SF-268 CNS, 24.6%. Also, the growth in the assay on SF-295 CNS is -6.17% (active); in the assay with SF-539 CNS, -18.5% (active); in the assay on UACC-257 melanoma, 58.5%; with M14 melanoma, -13% (active).
On to `Nc1c(F)cc(-c2nc3cc(F)ccc3[se]2)cc1F`, for which the growth in the assay on DU-145 prostate was 99.8%; with K-562 leukemia, 85.8%; with MALME-3M melanoma, 101%; with MDA-MB-231 breast, 54.6%; with RXF 393 renal, 105%; with SF-268 CNS it was 91.4%. The growth is 87.8% with SF-295 CNS, 96.3% in the assay on SF-539 CNS, 101% in the assay with UACC-257 melanoma and 90% in the assay on M14 melanoma.
Take `Nc1ncnc2n[nH]nc12`: the growth with DU-145 prostate is 57%; in the assay with K-562 leukemia, 59.6%; with MALME-3M melanoma, 55.1%; in the assay on MDA-MB-231 breast it was 74.9%; in the assay on RXF 393 renal, 75.8%; in the assay with SF-268 CNS it was 81%. Moreover, the growth with SF-295 CNS is 53.5%; with SF-539 CNS, 86.8%; with UACC-257 melanoma it was 58.1%; with M14 melanoma, 39.8%.
